The supplement of paper PMC11628255, “Interference of metal ions on the bioluminescent signal of firefly, Renilla, and NanoLuc luciferases in high-throughput screening assays” (Frontiers in Chemistry, 2024)
± gives the standard deviation of the averaged measurements.

Tested on: NanoLuc luciferase (NLuc)
Test: residual bioluminescent signal relative to negative (DMSO) control; higher = less interference (more residual luciferase signal)
Method: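 Purified luciferase (FLuc 10 nM + 10 uM D-luciferin; NLuc 10 pM + 10 uM furimazine; RLuc 50 pM + 2 uM coelenterazine) in 384-well plates; metal salt pre-incubated with enzyme 10 min at RT, substrate added and luminescence read after 10 min. Signal normalised to plate DMSO negative control (% N_VALUE = x/mean neg *100); triplicate wells at 0.01, 1 and 5 mM salt.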

[1] = metal salt concentration 0.01 mM, HEPES conditions (100 mM HEPES, 0.1% BSA, pH 7.5)
[2] = metal salt concentration 0.01 mM, screening conditions (PBS, 0.1% BSA, pH 7.4)
[3] = metal salt concentration 1 mM, HEPES conditions (100 mM HEPES, 0.1% BSA, pH 7.5)
[4] = metal salt concentration 1 mM, screening conditions (PBS, 0.1% BSA, pH 7.4)
[5] = metal salt concentration 5 mM, HEPES conditions (100 mM HEPES, 0.1% BSA, pH 7.5)
[6] = metal salt concentration 5 mM, screening conditions (PBS, 0.1% BSA, pH 7.4)

| Compound | residual bioluminescent signal [1] | residual bioluminescent signal [2] | residual bioluminescent signal [3] | residual bioluminescent signal [4] | residual bioluminescent signal [5] | residual bioluminescent signal [6] |
| --- | --- | --- | --- | --- | --- | --- |
| O.O.O.O.O.O.O.O=S(=O)([O-])[O-].[Mg+2] [magnesium sulfate] | 91 ± 1.1% | 97.44 ± 0.7% | 99 ± 1.7% | 95.09 ± 0.87% | 107 ± 3.1% | 95.5 ± 2.1% |
| O=C([O-])[O-].[Cs+].[Cs+] [caesium carbonate] | 99.36 ± 0.78% | 98.8 ± 6.6% | 96.5 ± 3.1% | 102 ± 3% | 91.4 ± 3.5% | 92.2 ± 2.9% |
| [Cl-].[Na+] [sodium chloride] | 95.5 ± 3.6% | 99.4 ± 2.9% | 99.8 ± 3.9% | 102 ± 4.1% | 98.5 ± 2.6% | 99.4 ± 4.3% |
| [Cl][Fe]([Cl])[Cl] [iron(III) chloride] | 90.2 ± 4% | 93 ± 3% | 0.54 ± 0.37% | 53.4 ± 2.6% | 0.188 ± 0.081% | 0.189 ± 0.24% |
| [Cl][Fe][Cl] [iron(II) chloride] | 95.6 ± 6% | 99.7 ± 4.5% | 2.39 ± 1.2% | 10.5 ± 2.6% | 0.172 ± 0.13% | 0.779 ± 0.37% |
| CC#N.CC#N.CC#N.CC#N.F[B-](F)(F)F.[Cu+] [tetrakis(acetonitrile)copper(I) tetrafluoroborate] | 92.6 ± 2.9% | 90 ± 3% | 0.251 ± 0.095% | 0.838 ± 0.074% | 0.149 ± 0.095% | 0.354 ± 0.31% |
| O=S(=O)([O-])[O-].[Fe+2] [iron(II) sulfate] | 92.06 ± 0.82% | 97.1 ± 1.1% | 12.2 ± 3.3% | 29 ± 1.3% | 0.329 ± 0.23% | 1.15 ± 0.23% |
